We go through two sequences from patent US6124449, “High affinity TGFβ nucleic acid ligands and inhibitors” (NeXstar Pharmaceuticals, Inc.).

The target of assay [1] is T1, KGF (hKGF) (Homo sapiens, UniProt P21781 P21781:32-194).
T1 sequence: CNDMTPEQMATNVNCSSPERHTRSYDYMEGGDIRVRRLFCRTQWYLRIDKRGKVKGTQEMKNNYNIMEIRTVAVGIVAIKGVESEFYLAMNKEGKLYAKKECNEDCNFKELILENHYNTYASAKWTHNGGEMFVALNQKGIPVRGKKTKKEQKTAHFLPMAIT
The experiment in a line: filter; similar to random RNA. The settings on record: label: 5'-biotin for BIAcore specificity; proposed double pseudoknot; ssRNA; 2'-F C and U. For orientation: In SPR one partner is held on a chip, and binding of the other changes the refractive index at the surface.

Assay [2] deals with VEGF (hVEGF) (Homo sapiens, UniProt P15692-4 P15692-4:27-191). The assay can be described thus: filter; similar to random RNA. The settings on record: chain copies: 2; label: 5'-biotin for BIAcore specificity; proposed double pseudoknot; ssRNA; 2'-F C and U.
Sequence of VEGF (hVEGF) (P15692 other isoform, or with tags, fused parts or gaps): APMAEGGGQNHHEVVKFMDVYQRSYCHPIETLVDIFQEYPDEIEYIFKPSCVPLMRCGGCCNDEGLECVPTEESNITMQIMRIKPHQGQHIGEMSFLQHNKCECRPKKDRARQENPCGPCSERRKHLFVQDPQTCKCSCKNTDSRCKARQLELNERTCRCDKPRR
Assay [3] addresses T2, TGF-beta2 (Homo sapiens, UniProt P61812 P61812:303-414).
T2 sequence: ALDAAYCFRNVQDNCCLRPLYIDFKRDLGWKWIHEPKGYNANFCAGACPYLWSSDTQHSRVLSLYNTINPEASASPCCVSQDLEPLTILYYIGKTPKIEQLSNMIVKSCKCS
The experiment in a line: filter; similar to random RNA by filter. The settings on record: chain copies: 2; label: 5'-biotin for BIAcore specificity; proposed double pseudoknot; ssRNA; 2'-F C and U.

For “GGGAGGACGAUGCGGGGGUUAUUGGGCGUCAACAUCCCCGAUUCUUUUCACGUCCAGACGACUCGCCCGA”, the binding signal is > 34000 fold Kd vs hTGF-beta1 in assay [1], > 340000 fold Kd vs hTGF-beta1 in assay [2] and > 340000 fold Kd vs hTGF-beta1 in assay [3].
For the sequence “GGGAGGACGAUGCGGUUAUGGGCGUCAACACCGCUAUUACAGUUUUCGCCUCCCCCAGACGACUCGCCCGA”, the binding signal in assay [1] was > 34000 fold Kd vs hTGF-beta1; in assay [2], > 340000 fold Kd vs hTGF-beta1; in assay [3], > 340000 fold Kd vs hTGF-beta1.
